Among the data in PubChem BioAssay AID894 (National Center for Advancing Translational Sciences (NCATS), 2007) are activity change, negative = inhibition and Potency values, retold here.

Where “and” joins values, the source holds several entries; their conditions need not be identical. Equal entries are not always repeated. Among all 150,000 compounds or so, about 6,500 (4.3%) were called active. Another 12% or so got no clear call; they are omitted. The entries come from a sample that favours actives as a whole. Unmarked numbers belong to inactive results. Calls follow the shape of the dose curve; as a rule, active = well fitted inhibition curve with a large enough effect (not every such curve was filed as active); inconclusive = small, poorly fitted or top-dose-only effect, or another doubt; inactive = no such curve, though single readings can be large or run the other way.
% is scaled to controls: 0 for no effect and ±100 for the full control effect; potency is read from the fitted curve at half-maximal effect.

Chain of 15-hydroxyprostaglandin dehydrogenase [NAD(+)] (Homo sapiens) (P15428 whole entry, looked up): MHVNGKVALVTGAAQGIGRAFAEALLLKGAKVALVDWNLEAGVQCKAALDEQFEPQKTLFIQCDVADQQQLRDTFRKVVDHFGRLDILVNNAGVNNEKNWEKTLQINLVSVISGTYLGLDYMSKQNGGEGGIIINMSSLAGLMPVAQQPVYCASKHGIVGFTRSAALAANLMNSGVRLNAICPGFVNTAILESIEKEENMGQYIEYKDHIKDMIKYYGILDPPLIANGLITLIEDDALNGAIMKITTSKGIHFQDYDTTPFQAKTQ

The test concerns the target 15-hydroxyprostaglandin dehydrogenase [NAD(+)] (Homo sapiens) (UniProt P15428). Put plainly: qHTS Assay for Inhibitors of HPGD (15-Hydroxyprostaglandin Dehydrogenase). As to conditions: purified HPGD, NADH fluorescence kinetic, PGE2 substrate; activity change, negative = inhibition: hits give low values. The source says: Human 15-Hydroxyprostaglandin dehydrogenase (HPGD) catalyzes the inactivation of prostaglandin E2, and plays a major role in cancer biology by antagonizing the oncogenic potential of cyclooxygenase type 2 (COX2). Assays are available, based on absorbance/fluorescence increase of NADH with the substrate 15-OH prostaglandin E2. References 1. Myung SJ, Rerko RM, Yan M, Platzer P, Guda K, Dotson A, Lawrence E, Dannenberg AJ, Lovgren AK, Luo G, Pretlow TP, Newman RA, Willis J, Dawson D, Markowitz SD. 15-Hydroxyprostaglandin dehydrogenase is an in vivo suppressor of colon tumorigenesis. […] 2. Yan M, Rerko RM, Platzer P, Dawson D, Willis J, Tong M, Lawrence E, Lutterbaugh J, Lu S, Willson JK, Luo G, Hensold J, Tai HH, Wilson K, Markowitz SD. 15-Hydroxyprostaglandin dehydrogenase, a COX-2 oncogene antagonist, is a TGF-beta-induced suppressor of human gastrointestinal cancers. Proc Natl Acad Sci U S A. 2004 Dec 14;101(50):17468-73. 3. Yang L, Amann JM, Kikuchi T, Porta R, Guix M, Gonzalez A, Park KH, Billheimer D, Arteaga CL, Tai HH, Dubois R, Carbone DP, Johnson DH. Inhibition of Epidermal Growth Factor Receptor Signaling Elevates 15-Hydroxyprostaglandin Dehydrogenase in Non-Small-Cell Lung Cancer. Cancer Res. 2007 Jun 15;67(12):5587-5593. Inhibition of HPGD activity was screened by utilizing prostaglandin as an electron donor and NAD+ as an electron acceptor/cofactor. An increase in the fluorescence intensity due to conversion of NAD+ to NADH was used to measure the enzyme activity. NIH Chemical Genomics Center [NCGC] Structural Genomics Consortium [SGC]
Buffer: 50 mM Tris-HCl, 0.01% Tween 20, pH 8. Enzyme Buffer: 50 mM Tris-HCl, 0.5 mM NAD+ and 0.01% Tween 20, pH 8. Reagents/Controls: Buffer in columns 3 and 4 as negative control (no enzyme). Substrate/cofactor solution: 1 mM NAD+ and 30 uM prostaglandin (Sigma, prostaglandin E2, # P5640) final concentrations dispensed throughout the plate. Enzyme: 20 nM HPGD final concentration in columns 1, 2, 5-48. Column 1 and 2 is neutral (100% activity). A titration of control inhibitor GW5074 (G6416 Sigma-Aldrich, St. Louis, MO) top concentration 10 mM in DMSO, then 1:2 dilution for a total of 16 concentrations in duplicate) was pin-transferred into column 2. Assay Steps: Three uL of enzyme were dispensed to 1536-well Greiner black solid bottom plates. Compounds and control inhibitor (23 nL) were transferred via Kalypsys PinTool. The plates were incubated for 15 min at room temperature, and then 1 uL of substrate/cofactor solution was added to start the reaction. The plates were immediately transferred to and read 5 times every 30 seconds on ViewLux High-throughput CCD imager (Perkin-Elmer) using 360 nm excitation and 450 nm emission fluorescence protocol. The fluorescence intensity difference between the last and the first time points was used to compute reaction progress.
Consider `CC(=O)c1c(O)c(C)c(O)c(Cc2c(O)c3c(c(C(=O)/C=C/c4ccccc4)c2O)OC(C)(C)C=C3)c1O`, for which the activity change, negative = inhibition was -19.2% and -15.4%.

As to `CCCCC/C=C\C/C=C\C/C=C\CCCCCCC(=O)NCCO`, the activity change, negative = inhibition was -7.26% and -18.7%.

Turning to `C=CCSSCC=C`, the Potency is 8.91 µM (active).

For the molecule `COc1cc(C(c2c(O)c3ccccc3oc2=O)c2c(C)n(C)n(-c3ccccc3)c2=O)ccc1O` (configuration not stated), the activity change, negative = inhibition was -3.16%.

In the case of `CCC(=NCCc1ccccc1)c1c(O)n(C2CCCCC2)c(=O)[nH]c1=O`, the activity change, negative = inhibition is -16.1%.

In the case of `CNC(=S)N/N=C1\C2CN3CCN(C2)CC1(c1ccccc1)C3`, the activity change, negative = inhibition is 4.55%.

Regarding `NCCc1c[nH]c2ccc(O)cc12`, the activity change, negative = inhibition was -4.55% and -5.27% and -12.4%.

As for `C/C(=C\C=C/[C@@H](C)C(=O)O)[C@H]1CN[C@H](C(=O)O)[C@@H]1CC(=O)O`, the activity change, negative = inhibition is -11.8%.

As to `CCOP(=O)(OCC)C(NC(=O)c1ccc(C)cc1)C(Cl)(Cl)Cl` (configuration not stated), the activity change, negative = inhibition is -5.69%.

Consider `CN(C)C1C(=O)C(C(N)=O)=C(O)[C@@]2(O)C(=O)C3=C(O)c4c(O)cccc4[C@@](C)(O)C3C[C@@H]12` (some centres not stated), for which the activity change, negative = inhibition is -15.2%.

For `Clc1ccc([C@@H]2C[C@H]3CC[C@@H]2N3)cn1`, the activity change, negative = inhibition was 0.221%.

As for `CC(C)(O)/C=C\C(=O)[C@](C)(O)[C@H]1[C@H](O)C[C@]2(C)[C@@H]3CC=C4[C@@H](C=C(O)C(=O)C4(C)C)[C@]3(C)C(=O)C[C@@]12C`, the activity change, negative = inhibition was -9.86%.

For `CCCCCCCCCCCCCC(=O)O[C@@H]1[C@@H](C)[C@@]2(O)[C@@H](C=C(CO)C[C@]3(O)C(=O)C(C)=C[C@@H]23)[C@@H]2C(C)(C)[C@]12OC(C)=O`, the activity change, negative = inhibition was -19%.

As for `CCCCn1c(O)c(C(CC)=NCc2ccco2)c(=O)[nH]c1=O`, the activity change, negative = inhibition is 1.83%.

For `O=C(NCc1cccs1)c1ccc(Br)o1`, the Potency was 20 µM (active).

Regarding `O=C(c1cc(-c2ccncc2)nc2ccccc12)N1CCC2(CC1)OCCO2`, the activity change, negative = inhibition was -3.06%.

For the molecule `CCN(CC)C(=O)c1ccc(NC(=O)c2cc(-n3cnnc3)ccc2Cl)cc1`, the Potency is 1.41 µM (active).

For the molecule `Cc1nc2nc(C)c(CCC(=O)N3CCC4(CC3)OCCO4)c(C)n2n1`, the activity change, negative = inhibition is -4.62%.

As for `CC(Cl)Cl`, the activity change, negative = inhibition was -8.77%.

On to `CNCC[C@H](Oc1ccc(C(F)(F)F)cc1)c1ccccc1`, for which the activity change, negative = inhibition was -9.03% and -8.03% and -3.66%.

For `O=c1c2ccccc2nc(-c2ccc(Cl)cc2Cl)n1-c1ccncc1`, the activity change, negative = inhibition is -1.06%.

Regarding `CCN1CCN(C(=O)Cc2coc3cc(C)cc(C)c23)CC1`, the activity change, negative = inhibition is -14.1%.

As for `COC1=C[C@@H]2[C@@H]3Cc4ccc(OC)c(O)c4[C@]2(CCN3C)CC1=O`, the activity change, negative = inhibition is -2.46%.

For `COC1=C[C@]23CCCN2CCc2cc4c(cc2[C@@H]3[C@@H]1O)OCO4`, the activity change, negative = inhibition is -6.42%.

As for `CCN1C[C@]2(C)CC[C@H](O)[C@@]34[C@@H]5CC6[C@@H](OC)C[C@@](O)([C@@H]5[C@@H]6O)[C@H](C[C@@H]23)[C@H]14`, the activity change, negative = inhibition was -6.3%.

With `C1CC[C@H]([C@@]23C[C@H](C[C@H]4CCCN[C@H]42)[C@@H]2CCCCN2C3)NC1`, the activity change, negative = inhibition is -4.36%.

As for `C=CCN1CCC23c4c5ccc(O)c4O[C@H]2C(=O)CC[C@@]3(O)C1C5` (some centres not stated), the activity change, negative = inhibition was -13.3%.

For the molecule `CCC/C(=N\O)c1c[nH]c2ccccc12`, the activity change, negative = inhibition was -17.4%.

For the molecule `CCCCC/C=C\C/C=C\C/C=C\C=C\[C@H](CCCC(=O)O)OO`, the activity change, negative = inhibition was -9.41%.

In the case of `O=c1c2ccccc2nc(-c2ccco2)n1-c1ccc(Br)cn1`, the activity change, negative = inhibition is -7.61%.

Turning to `CN[C@@H]1C[C@H]2O[C@@](C)([C@@H]1OC)n1c3ccccc3c3c4c(c5c6ccccc6n2c5c31)C(=O)NC4`, the activity change, negative = inhibition is -25.7%.

On to `C[C@@]12CCC3C(CC[C@@H]4CC(O)CC[C@@]34C)C1CCC2O` (some centres not stated), for which the activity change, negative = inhibition was -3.43%.

As to `Cc1cccc(N2C(=O)NC(=O)/C(=C\c3cnn(-c4ccccc4)c3)C2=O)c1`, the Potency was 10 µM (active).

Consider `N#CC(C#N)=Cc1cc(O)c(O)c([N+](=O)[O-])c1`, for which the Potency was 22.4 µM (active).

Consider `Cc1cccc(-n2c(C)nc3cc(C(=O)N4CCC5(CC4)OCCO5)ccc32)c1`, for which the Potency is 14.1 µM (active).

Consider `O=C(OCC1O[C@@H](OC(=O)c2cc(O)c(O)c(O)c2)[C@@H](OC(=O)c2cc(O)c(O)c(O)c2)[C@@H](OC(=O)c2cc(O)c(O)c(O)c2)[C@@H]1OC(=O)c1cc(O)c(O)c(O)c1)c1cc(O)c(O)c(O)c1` (some centres not stated), for which the Potency was 10 µM (active).

Regarding `c1ccc(CCCCN2CCC(c3ccccc3)CC2)cc1`, the activity change, negative = inhibition was -7.8%.

Take `CC(C)N(CC#CCC1(O)c2ccccc2-c2ccccc21)C(C)C`: the activity change, negative = inhibition is -8.59%.

Turning to `c1ccc(Cc2nn3c(Cn4cnc5ccccc54)nnc3s2)cc1`, the Potency is 7.08 µM (active).

On to `CC(=O)NC(=O)NC(C)Cc1ccccc1` (configuration not stated), for which the activity change, negative = inhibition was -9.28%.

For `OC(Cn1c2ccccc2c2ccccc21)C[n+]1ccccc1` (configuration not stated), the activity change, negative = inhibition was -3.99%.

Consider `COC(=O)N(c1ccc(OC)cc1)P1(=S)OCCC(C)O1` (configuration not stated), for which the Potency was 4.47 µM (active).

With `O=c1oc2ccccc2c(O)c1C(c1ccccc1O)c1c(O)c2ccccc2oc1=O`, the activity change, negative = inhibition was -2.8%.

In the case of `CCNC[C@H](O)c1cccc(O)c1`, the activity change, negative = inhibition was -6.69%.

Turning to `Cc1ccnc(-n2c(C)cc(/C=C3\C(=O)NC(=S)N(C)C3=O)c2C)c1`, the Potency was 20 µM (active).

With `CCC(C)C(=O)O[C@@H]1C[C@@]2(C)C(c3ccoc3)OC(=O)CC23OC2(C)O[C@@]14[C@@]1(C)C(CC(=O)OC)C5(C)CC1(O)C(O)(C5OC(=O)C1(C)OC1C)C(OC(C)=O)[C@@]34O2` (some centres not stated), the activity change, negative = inhibition was -23.2%.

As for `Cc1nc2ccccn2c1P(=S)(N1CCCCC1)N1CCCCC1`, the activity change, negative = inhibition is -26.7%.
